# Measurements published in PMC7862700, “An all-to-all approach to the identification of sequence-specific readers for epigenetic DNA modifications on cytosine”.
# How the values were obtained:
# Experiment in all cases: DAPPL (digital affinity profiling via proximity ligation, sequencing); 10 mM Tris-HCl pH 7.5, 50 mM NaCl, 1 mM DTT, 4% glycerol, room temperature, 30 min; GST-TFs on glutathione beads, 16-mer random dsDNA library, 0.1% formaldehyde crosslink after washing; high values mean tight binding
# [1] = target: T1, FLI1 (Homo sapiens, UniProt Q01543 1-452); conditions: protein: recombinant; tags: N-terminal GST; dsDNA, one strand shown
# T1 sequence: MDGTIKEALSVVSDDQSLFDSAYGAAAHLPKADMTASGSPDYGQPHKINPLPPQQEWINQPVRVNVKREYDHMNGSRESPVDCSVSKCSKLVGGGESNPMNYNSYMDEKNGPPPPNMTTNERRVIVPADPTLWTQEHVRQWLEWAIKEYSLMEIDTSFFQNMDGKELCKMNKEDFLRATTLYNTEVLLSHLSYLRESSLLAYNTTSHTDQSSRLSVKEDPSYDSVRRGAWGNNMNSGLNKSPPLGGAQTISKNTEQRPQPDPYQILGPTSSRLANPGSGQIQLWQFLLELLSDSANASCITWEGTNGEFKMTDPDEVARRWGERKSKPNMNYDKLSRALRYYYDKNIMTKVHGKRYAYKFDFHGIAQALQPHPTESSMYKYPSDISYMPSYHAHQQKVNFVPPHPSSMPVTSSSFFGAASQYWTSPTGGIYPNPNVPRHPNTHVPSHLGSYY
# Procedure, shortened: (§1)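 After expression in yeast as GST fusions, human transcription factors were bound to glutathione beads, DNA-barcoded and mixed with a tag-only sample. The pools were incubated with 200 nmole of a 16-mer random double-stranded DNA library in Tris/NaCl/DTT/glycerol buffer (30 min, room temperature), washed and crosslinked with 0.1% formaldehyde. Proximity ligation with BsaI/T4 ligase ran for 1 h at 37 °C, before PCR amplification and sequencing on an Illumina NextSeq500. Binding signal is a hexamer's read frequency for a factor divided by its frequency for the tag-only sample.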
# [2] = target: T2, ELK1 (Homo sapiens, UniProt P19419 1-428); conditions: protein: recombinant; tags: N-terminal GST; dsDNA, one strand shown
# T2 sequence: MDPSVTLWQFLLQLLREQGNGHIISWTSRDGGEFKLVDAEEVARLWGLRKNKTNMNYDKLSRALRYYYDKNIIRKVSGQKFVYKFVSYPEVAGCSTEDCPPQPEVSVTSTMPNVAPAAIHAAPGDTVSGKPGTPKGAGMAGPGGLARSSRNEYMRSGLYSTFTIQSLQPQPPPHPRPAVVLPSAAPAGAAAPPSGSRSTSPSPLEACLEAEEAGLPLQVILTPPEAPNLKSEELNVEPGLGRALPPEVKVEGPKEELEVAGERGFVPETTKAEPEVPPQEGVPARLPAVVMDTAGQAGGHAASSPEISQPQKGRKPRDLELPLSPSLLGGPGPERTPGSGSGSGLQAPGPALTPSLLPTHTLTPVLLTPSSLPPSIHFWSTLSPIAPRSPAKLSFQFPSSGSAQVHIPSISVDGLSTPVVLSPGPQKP
# Procedure, shortened: as §1
# [3] = target: T3, GABPA (Homo sapiens, UniProt Q06546 1-454); conditions: protein: recombinant; tags: N-terminal GST; dsDNA, one strand shown
# T3 sequence: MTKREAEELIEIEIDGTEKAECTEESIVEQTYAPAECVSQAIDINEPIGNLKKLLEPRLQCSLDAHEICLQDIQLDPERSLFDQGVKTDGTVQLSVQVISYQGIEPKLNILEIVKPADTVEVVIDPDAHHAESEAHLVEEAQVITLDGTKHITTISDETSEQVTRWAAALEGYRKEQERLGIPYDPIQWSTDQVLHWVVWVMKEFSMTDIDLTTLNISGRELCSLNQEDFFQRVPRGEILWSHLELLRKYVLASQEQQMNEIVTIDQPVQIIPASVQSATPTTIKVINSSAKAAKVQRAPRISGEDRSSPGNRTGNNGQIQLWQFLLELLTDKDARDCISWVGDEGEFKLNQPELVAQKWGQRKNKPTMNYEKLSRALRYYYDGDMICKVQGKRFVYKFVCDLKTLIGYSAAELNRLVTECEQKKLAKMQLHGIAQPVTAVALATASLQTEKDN
# Procedure, shortened: as §1
# [4] = target: T4, ERG (Homo sapiens, UniProt P11308 1-479); conditions: protein: recombinant; tags: N-terminal GST; dsDNA, one strand shown
# T4 sequence: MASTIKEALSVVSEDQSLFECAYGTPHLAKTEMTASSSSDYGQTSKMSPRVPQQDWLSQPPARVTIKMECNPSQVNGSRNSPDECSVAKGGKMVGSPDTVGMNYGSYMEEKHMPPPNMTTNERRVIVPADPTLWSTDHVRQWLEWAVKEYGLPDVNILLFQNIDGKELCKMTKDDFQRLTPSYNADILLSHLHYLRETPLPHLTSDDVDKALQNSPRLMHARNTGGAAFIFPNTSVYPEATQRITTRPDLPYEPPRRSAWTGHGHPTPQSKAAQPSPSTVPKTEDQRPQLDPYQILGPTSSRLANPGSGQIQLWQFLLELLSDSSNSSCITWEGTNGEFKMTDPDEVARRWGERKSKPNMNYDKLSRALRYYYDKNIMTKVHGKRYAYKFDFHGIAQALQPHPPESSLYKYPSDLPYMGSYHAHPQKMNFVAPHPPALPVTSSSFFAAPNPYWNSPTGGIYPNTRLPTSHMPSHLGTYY
# Procedure, shortened: as §1
# [5] = target: ELF1 (Homo sapiens, UniProt P32519 1-619); conditions: protein: recombinant; tags: N-terminal GST; dsDNA, one strand shown
# Sequence of ELF1 (P32519 whole entry): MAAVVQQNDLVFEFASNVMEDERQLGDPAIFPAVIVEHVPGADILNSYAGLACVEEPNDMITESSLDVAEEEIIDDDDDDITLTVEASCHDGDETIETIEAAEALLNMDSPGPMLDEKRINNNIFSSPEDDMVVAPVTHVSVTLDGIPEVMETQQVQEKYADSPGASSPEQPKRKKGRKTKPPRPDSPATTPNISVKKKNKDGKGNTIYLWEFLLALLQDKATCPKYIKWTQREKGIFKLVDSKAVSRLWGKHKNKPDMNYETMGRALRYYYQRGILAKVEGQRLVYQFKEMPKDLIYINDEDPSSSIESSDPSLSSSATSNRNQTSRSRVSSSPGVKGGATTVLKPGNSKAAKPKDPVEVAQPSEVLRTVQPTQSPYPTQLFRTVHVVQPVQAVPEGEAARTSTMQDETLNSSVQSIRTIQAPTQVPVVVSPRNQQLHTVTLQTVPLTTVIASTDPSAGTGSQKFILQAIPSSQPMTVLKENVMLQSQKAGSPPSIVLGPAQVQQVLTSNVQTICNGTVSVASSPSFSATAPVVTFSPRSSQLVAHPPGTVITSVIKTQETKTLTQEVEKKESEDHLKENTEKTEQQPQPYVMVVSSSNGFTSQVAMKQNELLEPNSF
# Procedure, shortened: as §1
# [6] = target: T5, EHF (Homo sapiens, UniProt Q9NZC4 1-300); conditions: protein: recombinant; tags: N-terminal GST; dsDNA, one strand shown
# T5 sequence: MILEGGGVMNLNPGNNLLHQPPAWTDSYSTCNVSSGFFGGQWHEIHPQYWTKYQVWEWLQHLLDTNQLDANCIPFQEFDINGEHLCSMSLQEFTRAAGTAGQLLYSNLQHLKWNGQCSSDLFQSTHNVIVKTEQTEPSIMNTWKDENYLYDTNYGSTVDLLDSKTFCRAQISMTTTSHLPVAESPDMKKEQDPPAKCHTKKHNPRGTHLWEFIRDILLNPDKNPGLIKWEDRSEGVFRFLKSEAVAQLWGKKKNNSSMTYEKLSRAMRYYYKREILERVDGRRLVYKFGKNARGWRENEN
# Procedure, shortened: as §1
# [7] = target: SPI1 (Homo sapiens, UniProt P17947 1-270); conditions: protein: recombinant; tags: N-terminal GST; dsDNA, one strand shown
# Procedure, shortened: as §1
# [8] = target: SPIB (Homo sapiens, UniProt Q01892 1-262); conditions: protein: recombinant; tags: N-terminal GST; dsDNA, one strand shown
# Sequence of SPIB (Q01892 whole entry): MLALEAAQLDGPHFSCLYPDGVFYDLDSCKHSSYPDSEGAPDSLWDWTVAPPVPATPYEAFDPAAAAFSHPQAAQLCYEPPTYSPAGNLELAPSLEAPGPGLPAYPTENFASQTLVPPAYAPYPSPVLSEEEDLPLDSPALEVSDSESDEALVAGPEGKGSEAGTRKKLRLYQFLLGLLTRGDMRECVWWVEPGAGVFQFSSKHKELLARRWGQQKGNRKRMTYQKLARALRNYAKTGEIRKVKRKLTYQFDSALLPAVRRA
# Procedure, shortened: as §1
# [9] = target: T6, ELK3 (Homo sapiens, UniProt P41970 1-407); conditions: protein: recombinant; tags: N-terminal GST; dsDNA, one strand shown
# T6 sequence: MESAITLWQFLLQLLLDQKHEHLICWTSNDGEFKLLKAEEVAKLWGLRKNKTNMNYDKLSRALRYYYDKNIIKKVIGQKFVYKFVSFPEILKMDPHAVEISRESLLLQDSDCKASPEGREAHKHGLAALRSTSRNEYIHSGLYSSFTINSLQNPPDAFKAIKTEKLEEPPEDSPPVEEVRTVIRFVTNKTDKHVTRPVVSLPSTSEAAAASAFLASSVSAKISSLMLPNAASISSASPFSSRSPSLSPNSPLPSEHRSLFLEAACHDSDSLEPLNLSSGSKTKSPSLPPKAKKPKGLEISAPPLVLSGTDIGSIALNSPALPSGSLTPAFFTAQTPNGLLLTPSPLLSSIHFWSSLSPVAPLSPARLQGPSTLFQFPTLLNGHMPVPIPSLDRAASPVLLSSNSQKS
# Procedure, shortened: as §1
# [10] = target: T7, FEV (Homo sapiens, UniProt Q99581 1-238); conditions: protein: recombinant; tags: N-terminal GST; dsDNA, one strand shown
# T7 sequence: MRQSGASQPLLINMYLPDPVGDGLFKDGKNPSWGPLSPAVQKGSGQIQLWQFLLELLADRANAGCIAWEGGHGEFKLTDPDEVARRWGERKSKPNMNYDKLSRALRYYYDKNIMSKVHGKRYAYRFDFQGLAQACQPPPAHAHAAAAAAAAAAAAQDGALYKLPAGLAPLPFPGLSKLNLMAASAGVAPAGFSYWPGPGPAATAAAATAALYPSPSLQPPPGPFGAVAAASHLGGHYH
# Procedure, shortened: as §1
# [11] = target: ETV5 (Homo sapiens, UniProt P41161 1-510); conditions: protein: recombinant; tags: N-terminal GST; dsDNA, one strand shown
# Sequence of ETV5 (P41161 whole entry): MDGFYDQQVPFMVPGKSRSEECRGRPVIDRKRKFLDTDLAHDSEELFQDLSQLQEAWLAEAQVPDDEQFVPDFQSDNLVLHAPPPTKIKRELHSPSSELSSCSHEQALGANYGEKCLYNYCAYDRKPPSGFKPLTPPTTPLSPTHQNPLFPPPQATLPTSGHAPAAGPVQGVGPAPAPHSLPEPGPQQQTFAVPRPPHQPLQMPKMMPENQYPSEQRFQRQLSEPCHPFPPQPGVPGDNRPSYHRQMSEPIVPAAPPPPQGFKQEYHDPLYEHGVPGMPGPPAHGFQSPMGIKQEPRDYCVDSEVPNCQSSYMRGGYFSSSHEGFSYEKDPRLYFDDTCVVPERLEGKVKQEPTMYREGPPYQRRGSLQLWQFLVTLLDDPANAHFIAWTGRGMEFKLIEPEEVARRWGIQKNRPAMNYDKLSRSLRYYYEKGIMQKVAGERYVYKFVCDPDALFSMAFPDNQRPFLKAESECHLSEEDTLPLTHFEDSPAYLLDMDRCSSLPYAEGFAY
# Procedure, shortened: as §1
# [12] = target: HSF1 (Homo sapiens, UniProt Q00613 1-529); conditions: protein: recombinant; tags: N-terminal GST; chain copies: 3; dsDNA, one strand shown
# Sequence of HSF1 (Q00613 whole entry): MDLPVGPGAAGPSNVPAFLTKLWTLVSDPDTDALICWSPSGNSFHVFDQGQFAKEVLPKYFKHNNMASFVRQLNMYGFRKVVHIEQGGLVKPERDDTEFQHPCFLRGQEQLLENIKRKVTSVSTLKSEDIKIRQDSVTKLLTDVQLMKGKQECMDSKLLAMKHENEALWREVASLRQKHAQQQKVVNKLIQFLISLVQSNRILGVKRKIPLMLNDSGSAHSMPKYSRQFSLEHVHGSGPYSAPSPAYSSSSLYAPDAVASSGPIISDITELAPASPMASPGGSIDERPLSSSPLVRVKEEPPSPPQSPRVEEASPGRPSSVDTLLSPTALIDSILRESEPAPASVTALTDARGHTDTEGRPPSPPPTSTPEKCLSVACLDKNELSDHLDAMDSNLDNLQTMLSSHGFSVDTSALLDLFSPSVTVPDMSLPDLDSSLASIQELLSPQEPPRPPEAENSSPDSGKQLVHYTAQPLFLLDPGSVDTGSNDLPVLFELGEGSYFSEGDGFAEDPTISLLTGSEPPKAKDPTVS
# Procedure, shortened: as §1
# [13] = target: T8, SPIC (Homo sapiens, UniProt Q8N5J4 1-248); conditions: protein: recombinant; tags: N-terminal GST; dsDNA, one strand shown
# T8 sequence: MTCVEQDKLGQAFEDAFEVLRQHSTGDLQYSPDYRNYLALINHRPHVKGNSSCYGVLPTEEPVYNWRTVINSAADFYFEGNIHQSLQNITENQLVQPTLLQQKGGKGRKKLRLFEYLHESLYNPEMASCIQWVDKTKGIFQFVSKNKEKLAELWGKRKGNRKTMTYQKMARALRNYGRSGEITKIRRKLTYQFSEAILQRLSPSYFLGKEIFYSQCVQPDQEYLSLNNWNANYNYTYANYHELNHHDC
# Procedure, shortened: as §1
# [14] = target: ELF4 (Homo sapiens, UniProt Q99607 1-663); conditions: protein: recombinant; tags: N-terminal GST; dsDNA, one strand shown
# Sequence of ELF4 (Q99607 whole entry): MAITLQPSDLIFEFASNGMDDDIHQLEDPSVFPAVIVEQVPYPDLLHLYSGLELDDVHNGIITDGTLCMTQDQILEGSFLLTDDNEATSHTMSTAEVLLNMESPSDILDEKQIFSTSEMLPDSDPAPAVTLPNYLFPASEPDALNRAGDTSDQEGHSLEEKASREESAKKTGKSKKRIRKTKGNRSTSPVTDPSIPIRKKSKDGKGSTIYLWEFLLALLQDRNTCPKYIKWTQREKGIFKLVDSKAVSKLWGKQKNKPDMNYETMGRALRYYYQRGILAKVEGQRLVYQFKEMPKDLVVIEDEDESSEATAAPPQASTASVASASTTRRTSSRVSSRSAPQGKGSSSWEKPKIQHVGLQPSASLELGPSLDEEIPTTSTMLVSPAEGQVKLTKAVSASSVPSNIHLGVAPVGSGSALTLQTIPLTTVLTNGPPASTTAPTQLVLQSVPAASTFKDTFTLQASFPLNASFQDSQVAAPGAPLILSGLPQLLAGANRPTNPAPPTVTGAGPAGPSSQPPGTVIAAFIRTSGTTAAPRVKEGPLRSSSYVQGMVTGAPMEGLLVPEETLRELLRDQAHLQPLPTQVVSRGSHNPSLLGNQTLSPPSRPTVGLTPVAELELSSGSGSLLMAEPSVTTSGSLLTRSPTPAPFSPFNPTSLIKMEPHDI
# Procedure, shortened: as §1
# [15] = target: T9, ELK4 (Homo sapiens, UniProt P28324-2 1-405); conditions: protein: recombinant; tags: N-terminal GST; dsDNA, one strand shown
# T9 sequence: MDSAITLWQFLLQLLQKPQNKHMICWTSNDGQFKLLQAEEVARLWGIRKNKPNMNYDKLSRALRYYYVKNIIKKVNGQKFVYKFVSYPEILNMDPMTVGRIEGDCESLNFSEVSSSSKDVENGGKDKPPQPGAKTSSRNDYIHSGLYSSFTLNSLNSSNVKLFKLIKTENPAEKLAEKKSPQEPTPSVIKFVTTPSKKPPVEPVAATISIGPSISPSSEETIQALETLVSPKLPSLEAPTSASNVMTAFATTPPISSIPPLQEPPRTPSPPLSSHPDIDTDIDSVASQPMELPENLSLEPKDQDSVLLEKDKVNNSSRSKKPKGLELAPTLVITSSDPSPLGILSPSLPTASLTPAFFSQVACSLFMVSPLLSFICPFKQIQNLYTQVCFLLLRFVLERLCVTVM
# Procedure, shortened: as §1
# [16] = target: T10, ETV2 (Homo sapiens, UniProt O00321 1-342); conditions: protein: recombinant; tags: N-terminal GST; dsDNA, one strand shown
# T10 sequence: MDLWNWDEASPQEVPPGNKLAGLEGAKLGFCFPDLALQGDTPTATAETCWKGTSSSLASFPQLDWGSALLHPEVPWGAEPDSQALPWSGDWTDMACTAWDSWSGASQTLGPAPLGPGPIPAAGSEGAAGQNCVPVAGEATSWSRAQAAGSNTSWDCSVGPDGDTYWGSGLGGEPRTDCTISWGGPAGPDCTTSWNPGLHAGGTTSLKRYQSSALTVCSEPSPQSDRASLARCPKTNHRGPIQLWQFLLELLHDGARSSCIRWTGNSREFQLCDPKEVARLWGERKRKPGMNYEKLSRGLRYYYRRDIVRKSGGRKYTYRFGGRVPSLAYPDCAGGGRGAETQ
# Procedure, shortened: as §1
# [17] = target: T11, ELF3 (Homo sapiens, UniProt P78545 1-371); conditions: protein: recombinant; tags: N-terminal GST; dsDNA, one strand shown
# T11 sequence: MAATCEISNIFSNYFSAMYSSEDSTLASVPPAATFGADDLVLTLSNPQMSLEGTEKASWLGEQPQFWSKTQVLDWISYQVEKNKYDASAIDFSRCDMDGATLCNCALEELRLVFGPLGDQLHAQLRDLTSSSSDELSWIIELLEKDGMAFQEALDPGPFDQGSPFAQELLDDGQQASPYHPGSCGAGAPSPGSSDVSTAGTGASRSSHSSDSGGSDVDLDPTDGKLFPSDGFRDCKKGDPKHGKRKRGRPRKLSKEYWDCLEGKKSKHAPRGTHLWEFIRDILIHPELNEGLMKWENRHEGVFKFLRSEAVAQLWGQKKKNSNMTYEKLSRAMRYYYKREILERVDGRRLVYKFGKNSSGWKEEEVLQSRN
# Procedure, shortened: as §1
# [18] = target: CRX (Homo sapiens, UniProt O43186 1-299); conditions: protein: recombinant; tags: N-terminal GST; dsDNA, one strand shown
# Sequence of CRX (O43186 whole entry): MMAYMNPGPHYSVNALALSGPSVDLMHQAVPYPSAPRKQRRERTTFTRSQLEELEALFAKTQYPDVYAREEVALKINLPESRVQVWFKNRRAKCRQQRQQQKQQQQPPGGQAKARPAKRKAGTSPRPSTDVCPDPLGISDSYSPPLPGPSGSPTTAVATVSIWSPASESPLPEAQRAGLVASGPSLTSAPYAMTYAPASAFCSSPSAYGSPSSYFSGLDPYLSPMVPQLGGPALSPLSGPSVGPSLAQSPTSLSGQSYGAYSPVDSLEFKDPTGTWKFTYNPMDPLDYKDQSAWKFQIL
# Procedure, shortened: as §1
# [19] = target: ETV1 (Homo sapiens, UniProt P50549 1-477); conditions: protein: recombinant; tags: N-terminal GST; dsDNA, one strand shown
# Sequence of ETV1 (P50549 whole entry): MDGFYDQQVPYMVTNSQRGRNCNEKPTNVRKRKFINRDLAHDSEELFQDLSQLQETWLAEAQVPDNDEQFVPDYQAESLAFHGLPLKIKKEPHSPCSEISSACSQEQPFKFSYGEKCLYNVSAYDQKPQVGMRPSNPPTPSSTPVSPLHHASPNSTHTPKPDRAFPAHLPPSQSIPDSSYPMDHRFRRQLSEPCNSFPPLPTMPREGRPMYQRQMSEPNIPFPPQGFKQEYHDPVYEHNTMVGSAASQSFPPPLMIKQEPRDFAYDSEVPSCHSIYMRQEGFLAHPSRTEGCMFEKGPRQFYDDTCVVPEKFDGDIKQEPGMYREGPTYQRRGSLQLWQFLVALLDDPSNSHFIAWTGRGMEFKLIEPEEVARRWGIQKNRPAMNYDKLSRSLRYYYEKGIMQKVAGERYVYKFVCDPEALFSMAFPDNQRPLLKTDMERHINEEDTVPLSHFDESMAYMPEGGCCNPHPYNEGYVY
# Procedure, shortened: as §1
sequence,measurement,setting,value
TATAGG,binding signal,[1],"1.14 fold enrichment (6-mer frequency, TF over GST control)"
same,binding signal,[2],"1.06 fold enrichment (6-mer frequency, TF over GST control)"
same,binding signal,[3],"1.19 fold enrichment (6-mer frequency, TF over GST control)"
same,binding signal,[4],"1.18 fold enrichment (6-mer frequency, TF over GST control)"
same,binding signal,[5],"1.15 fold enrichment (6-mer frequency, TF over GST control)"
same,binding signal,[6],"1.28 fold enrichment (6-mer frequency, TF over GST control)"
same,binding signal,[7],"1.23 fold enrichment (6-mer frequency, TF over GST control)"
same,binding signal,[8],"1.27 fold enrichment (6-mer frequency, TF over GST control)"
same,binding signal,[9],"1.08 fold enrichment (6-mer frequency, TF over GST control)"
same,binding signal,[10],"1.15 fold enrichment (6-mer frequency, TF over GST control)"
same,binding signal,[11],"1.24 fold enrichment (6-mer frequency, TF over GST control)"
same,binding signal,[12],"1.2 fold enrichment (6-mer frequency, TF over GST control)"
same,binding signal,[13],"1.34 fold enrichment (6-mer frequency, TF over GST control)"
same,binding signal,[14],"1.05 fold enrichment (6-mer frequency, TF over GST control)"
same,binding signal,[15],"1.14 fold enrichment (6-mer frequency, TF over GST control)"
same,binding signal,[16],"1.26 fold enrichment (6-mer frequency, TF over GST control)"
same,binding signal,[17],"1.19 fold enrichment (6-mer frequency, TF over GST control)"
same,binding signal,[18],"1.42 fold enrichment (6-mer frequency, TF over GST control)"
same,binding signal,[19],"1.13 fold enrichment (6-mer frequency, TF over GST control)"
